Sampled rows, rich in hits. Any-hit rate of the full collection: about 19%.
Pf growth 96h – inhibits malaria parasite growth, 96 h. Potency, µM (titrated, usually from 28.7 µM), usual class: inhibitors. 6.9% of 320,000 active. P. falciparum luciferase reporter growth, 96 h
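Two-generation exposure (96 h) targets delayed-death phenotype. Reporter parasites carrying integrated firefly luciferase, in red cells at 2% hematocrit and 0.05% parasitemia final, kept at 37 C, 5% CO2; luminescence loss indicates inhibition.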
Pf growth 48h – P. falciparum growth inhibition at 48 hours (one generation); P. falciparum luciferase growth in erythrocytes, 48 h; Potency, µM (highest dose often 28.7 µM), actives largely listed as inhibitors; 5.9% of 310,000 active; AID 504832
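Erythrocytes infected with P. falciparum carrying an integrated firefly luciferase reporter (2% hematocrit, 0.1% parasitemia final) were exposed to compounds in RPMI 1640 with 0.5% Albumax at 37 C, 5% CO2. Growth inhibition was scored as reduced luminescence.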
SARS PLP yeast – inhibitors of SARS-CoV papain-like protease in yeast; Potency, µM (series often up to 32.9 µM), actives largely listed as activators; S. cerevisiae expressing SARS-CoV PLpro, growth rescue; AID 485353; 0.19% of 330,000 active; calls by dose curve; further: nearly all actives have a fitted effect of over 55% in size
Shiga inhibitor – inhibitors of Shiga toxin in Vero cells | Vero cells, Shiga toxin protein synthesis inhibition reporter | inhibition, % at 38.7 µM | 9.2% of 290,000 active | AID 2315; in the data active means inhibition mostly above about 28%, no sharp cut-off; inactive means mostly below about 43%
CHX counter – affects cycloheximide protein synthesis inhibition readout, counter-screen | cell reporter, cycloheximide protein synthesis inhibition counterscreen | max response, % | 12% of 300,000 active; in the data active means max response mostly above about 13%, no sharp cut-off; inactive means mostly below about 14%; further: read at 38.3 µM for the half of the compounds with a filed dose
AMA1-RON2 inh – AMA1-RON2 (P. falciparum) interaction inhibition; AID 720542; Potency, µM (series often up to 58.2 µM), actives largely listed as inhibitors; AlphaScreen AMA1-biotinylated RON2 peptide binding; 0.2% of 360,000 active; further: nearly all actives have a fitted effect of over 45% in size
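AMA1 (3D7) with his tag at 25 nM final met compounds first, then biotinylated RON2 peptide at 25 nM; detection used donor plus acceptor beads, 10 µg/mL apiece, read by AlphaScreen after 30 min at room temperature.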
Of the large screens only hits and unclear results are named; the others gave an inactive call. Unless noted, the call rests on the fitted dose curve; in most records, active means well fitted curve in the direction sought with a large enough effect; inconclusive means small, poorly fitted or top-dose-only effect, or another doubt; inactive means no such curve, though single readings can be large; an effect the other way counts as inactive or inconclusive.

COc1cccc(/C=C/C(=O)Oc2ccc(C(=O)c3ccc(F)cc3)cc2)c1	none
Cc1ccccc1Cn1nc(C)c(NC(=O)c2cc(-c3ccco3)on2)c1C	Pf growth 48h inconclusive
O=C(O)c1cccnc1SC1CC(=O)N(c2ccc(OC(F)F)cc2)C1=O (stereo not drawn)	none
COCCCNC(=O)c1ccc(S(=O)(=O)c2ccc(Cl)cc2)c(NC(C)=O)c1	none
O=c1c2c3c(sc2nc(NCCO)n1Cc1ccco1)CCCCC3	CHX counter 14
COC(=O)c1cnc(SCC(=O)c2ccccc2)n1C	Shiga inhibitor 100, CHX counter 43
CC(C)(CO)NCC(=O)Nc1cc(C(F)(F)F)cc(NC(=O)CNC(C)(C)CO)c1Cl	none
CCSc1nnc(-c2ccccc2N=Cc2c(C)[nH]n(-c3ccccc3)c2=O)c(=O)[nH]1	Pf growth 96h inconclusive, CHX counter 13
O=C(NCc1ccccc1)C(c1ccco1)N(C(=O)c1csnn1)C1CC1 (stereo not drawn)	none
COc1ccc(N(CC(=O)NCCC2=CCCCC2)S(C)(=O)=O)cc1	none (no result: Pf growth 96h)
COc1ccc(C2CC(c3ccccc3OC(C)=O)=NN2C(=O)/C=C/c2ccccc2)cc1OC (stereo not drawn)	Pf growth 96h inconclusive, Pf growth 48h 2.6µM
O=C(/C=C/c1ccco1)N1CCN(c2ncccn2)CC1	Shiga inhibitor 92, CHX counter 19
CNc1cncc(-c2ccc(OC)cc2)n1	none (no result: Pf growth 96h, Pf growth 48h, SARS PLP yeast, Shiga inhibitor, CHX counter)
CCCc1cc(=O)oc2cc(OC(C)C(=O)NCC3CCC(C(=O)O)CC3)ccc12 (stereo not drawn)	Pf growth 96h inconclusive
O=C(Oc1ccc(C(=S)N2CCOCC2)cc1)c1ccc([N+](=O)[O-])cc1	Pf growth 96h 1.47µM (no result: Shiga inhibitor)
CN(c1ccc(Br)cc1)S(=O)(=O)c1ccc2[nH]cc(C(=O)NCCN3CCOCC3)c(=O)c2c1	Pf growth 96h inconclusive, Pf growth 48h inconclusive
Cn1c(=O)c2c(nc(C(O)c3ccccc3)n2C)n(C)c1=O (stereo not drawn)	none (no result: Pf growth 96h, Pf growth 48h, SARS PLP yeast, Shiga inhibitor, CHX counter)
CCc1c(C#N)c(N)nc(SCC(=O)OCc2ccccc2)c1C#N	Pf growth 96h inconclusive, Pf growth 48h 9.28µM
O=C(NCC1CCCO1)c1cc(-c2ccc(F)cc2)no1 (stereo not drawn)	Pf growth 96h inconclusive, Shiga inhibitor 96.5, CHX counter 44.7
O=C(c1cc(COc2ccc(F)cc2Cl)on1)N1CCCCC1c1cccnc1 (stereo not drawn)	Pf growth 96h inconclusive, Pf growth 48h inconclusive, Shiga inhibitor 37.8, CHX counter 25.0
Cc1cc(OC(C)C(=O)N(Cc2ccco2)C2CCS(=O)(=O)C2)ccc1Cl (stereo not drawn)	none
C=CCN(CC=C)C(=O)c1ccc(OC2CCN(S(=O)(=O)N(C)C)CC2)cc1	Shiga inhibitor 87, CHX counter 53
O=C(Nc1cccc([N+](=O)[O-])c1)N1CCCCCC1	Pf growth 96h 3.7µM
COc1cc(CN(C(=O)c2cc3ccccc3oc2=O)C2CCS(=O)(=O)C2)cc(OC)c1OC (stereo not drawn)	Pf growth 96h inconclusive, CHX counter 28
CC1(C)CCC[C@@](C)([C@H]2CC[C@]3(C)[C@@H]2[C@H](O)C[C@@H]2[C@@]4(C)CC[C@H](O)C(C)(C)[C@@H]4CC[C@]23C)O1	none (no result: Pf growth 96h, Pf growth 48h, SARS PLP yeast, AMA1-RON2 inh)
NC(=O)N/N=C/c1ccc(OCc2cccc(Cl)c2)cc1	none
O=C(c1cc(-c2ccc(F)cc2)on1)N1CCCCCC1	Pf growth 96h 15µM, Shiga inhibitor 115, CHX counter 46
COc1ccc(C2c3[nH]c4ccccc4c3CCN2C(=O)c2cn3ccccc3n2)c(F)c1 (stereo not drawn)	Pf growth 96h inconclusive, Pf growth 48h 14.7µM, Shiga inhibitor 52.6, CHX counter 30.5
O=C(Cn1cc(C(=O)c2ccco2)c2ccccc21)NCc1ccco1	none
O=C(CCC(=O)Nc1ccc(F)cc1)N/N=C/c1ccncc1	none
O=C1N2CCSC2=NC1(Nc1nccs1)C(F)(F)F (stereo not drawn)	none (no result: Pf growth 96h)
C/C(=N/OC(=O)c1ccc(C(F)(F)F)cc1)c1oc(C)nc1C	Pf growth 48h inconclusive
O=C(c1cccnc1)n1nc(-c2ccco2)nc1NCc1cccs1	Shiga inhibitor 123.6, CHX counter 36.9
COc1ccc(Nc2ccc(OC)cc2)cc1	Pf growth 96h inconclusive, Pf growth 48h inconclusive, Shiga inhibitor 87, CHX counter 46, AMA1-RON2 inh inconclusive
Oc1ccc2ccccc2c1CN1CCCC1	Pf growth 48h 13µM
Cc1cc(S(=O)(=O)Nc2cccc(O)c2)c(C)s1	Pf growth 48h inconclusive
COc1cc(C(CC(=O)N2CCCC2)c2c(OC)cc(OC)c3ccc(=O)oc23)cc(OC)c1OC (stereo not drawn)	Pf growth 96h 13.1µM, Pf growth 48h 13.1µM
COc1ccc(Nc2nc(N)nc(CN3CCC(Cc4ccccc4)CC3)n2)cc1	Pf growth 48h 5.9µM
COc1cc(CNC23CC4CC(CC(C4)C2)C3)ccc1OCc1ccccc1	Pf growth 48h inconclusive
CC(=O)Nc1ccc(-n2c(C)nc(=O)c(-c3ccccc3)c2C)cc1	Pf growth 96h 5.22µM
Cc1nc(CCNS(=O)(=O)c2cccnc2)cs1	none
O=[N+]([O-])c1ccc(F)cc1OCc1nc(-c2cccs2)no1	Shiga inhibitor 95, CHX counter 41
O=C(OCCNC(=O)c1ccc2ccccc2n1)c1ccc(F)cc1	none
Cc1ccc(C(=O)OCC(=O)Nc2ccccc2Sc2ccccc2)cc1C	none
COc1ccc(C(CNC(=O)c2cccc(S(=O)(=O)N3CCCCC3)c2)N2CCCC2)cc1 (stereo not drawn)	Pf growth 96h 10µM, Pf growth 48h inconclusive (no result: Shiga inhibitor, CHX counter)
CCCCCCN1C2=NCCCN2c2ccccc21	Pf growth 96h 11.7µM, Pf growth 48h inconclusive
O=C(C[n+]1ccc(C(=O)NCc2ccccc2)cc1)c1ccc(Cl)cc1	Pf growth 48h inconclusive
CC(=O)c1cccc(NC(=O)c2cc(S(=O)(=O)N3CCCCC3)ccc2N2CCOCC2)c1	none (no result: Pf growth 96h, Pf growth 48h, SARS PLP yeast, Shiga inhibitor, CHX counter)
COc1cccc(OC)c1OCCCOc1cccc2cccnc12	Pf growth 96h inconclusive, Pf growth 48h inconclusive, Shiga inhibitor 126.8, CHX counter 21.4
COc1ccc(C2(CNC(=O)c3cccc([N+](=O)[O-])c3)CCCCC2)cc1OC	Pf growth 96h 5.9µM, Pf growth 48h inconclusive
Cc1cc(C)c2cc(C(=O)Nc3ccccc3)[nH]c2c1	Pf growth 96h 8.3µM, Pf growth 48h inconclusive, Shiga inhibitor 72, CHX counter 42
COc1ccc(C(=O)NCC2(c3ccccc3)CCOCC2)cc1	CHX counter 36
CCCNCc1cc(OC)c(OCCC)cc1Cl	Pf growth 96h inconclusive
CCOCCCNC(=O)c1ccc2c(=O)n(Cc3ccc(OC)cc3)c(=O)[nH]c2c1	Pf growth 48h 5.9µM
O=S(=O)(NCc1ccccc1F)c1cccc(S(=O)(=O)N2CCOCC2)c1	Pf growth 48h 8.3µM
CC(C)(C)c1ccc(C(=O)NNC(=O)CNC(=O)c2cccs2)cc1	none (no result: Pf growth 96h, Pf growth 48h, Shiga inhibitor, CHX counter)
